From PubChem BioAssay
SMN2 splice up: increases expression of the SMN2 splice variant; 2.8% of 210,000 active; AID 1458; HEK293 SMN2-luciferase splicing reporter, luminescence, 30-36 h; Potency, µM (series often up to 46.1 µM), inactives show at the top dose activity change, positive = activation, most hits filed as activators; also: % of control where 0% means no effect; nearly all actives have a fitted effect of over 55% in size
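HEK293 cells carry an SMN2 […]–luciferase reporter in which exon 7 inclusion puts luciferase in frame. Cells were plated 10-12 h before compound addition, then incubated 30-36 h at 37C. ONE-Glo luminescence was read; sodium butyrate at 4.5 mM final served as control.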
KinaseGlo FLuc: blocks Kinase-Glo luciferase, a counter-screen artifact | AID 1379 | Potency, µM (series often up to 38.3 µM), for inactives: at the top dose activity change, negative = inhibition, most hits filed as inhibitors | Kinase-Glo luciferase, ATP luminescence, 8 min | 0.28% of 200,000 active | Q27757; also: % is scaled to controls: 0 for no effect and ±100 for the full control effect; nearly all actives have a fitted effect of over 60% in size
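Inhibition of Kinase-Glo luciferase light generation was assessed at 10 uM ATP in pH 7.2 imidazole buffer, with luminescence measured after eight minutes at ambient temperature.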
NPC1 prom act: NPC1 promoter activation. 2.4% of 320,000 active. Huh7 NPC1 promoter luciferase reporter, 24 h. AID 485313. Potency, µM (doses to about 9.22 µM), inactives show at the top dose activation, usual class: activators; also: % of control where 0% means no effect; nearly all actives have a fitted effect of over 60% in size
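Huh7 reporter cells (NPC1 promoter driving luciferase) are dosed with compound for 24 h at 37 °C, 5% CO2; luciferase detection reagent is then added and luminescence measured after 10 min at ambient temperature.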
Rab9 prom act: Rab9 promoter activation; Huh7 Rab9 promoter-luciferase reporter, luminescence, 24 h; Potency, µM (titrated, usually from 9.22 µM), for inactives: at the top dose activation, negative = inhibition, actives largely listed as activators; 2.8% of 320,000 active; AID 485297; also: % of control where 0% means no effect; nearly all actives have a fitted effect of over 60% in size
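Cell-based reporter: Huh7 stable for Rab9 promoter-driven luciferase, plated in reduced-serum medium with 10% FBS at 1500 cells/well, compound-treated 24 h at 37 °C, luminescence read after 10 min reagent.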
FLuc counter: firefly luciferase modulation, counter-screen for miR-21 project | purified FLuc, Km substrates, luminescence inhibition | Potency, µM (titrated, usually from 57.5 µM), for inactives: top-dose activity change, negative = inhibition, most hits filed as inhibitors | 6.9% of 360,000 active;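 also: plate controls were vehicle for no effect and reference inhibitor for full effect; nearly all actives have a fitted effect of over 55% in size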
Target sequence (P08659 whole entry, looked up): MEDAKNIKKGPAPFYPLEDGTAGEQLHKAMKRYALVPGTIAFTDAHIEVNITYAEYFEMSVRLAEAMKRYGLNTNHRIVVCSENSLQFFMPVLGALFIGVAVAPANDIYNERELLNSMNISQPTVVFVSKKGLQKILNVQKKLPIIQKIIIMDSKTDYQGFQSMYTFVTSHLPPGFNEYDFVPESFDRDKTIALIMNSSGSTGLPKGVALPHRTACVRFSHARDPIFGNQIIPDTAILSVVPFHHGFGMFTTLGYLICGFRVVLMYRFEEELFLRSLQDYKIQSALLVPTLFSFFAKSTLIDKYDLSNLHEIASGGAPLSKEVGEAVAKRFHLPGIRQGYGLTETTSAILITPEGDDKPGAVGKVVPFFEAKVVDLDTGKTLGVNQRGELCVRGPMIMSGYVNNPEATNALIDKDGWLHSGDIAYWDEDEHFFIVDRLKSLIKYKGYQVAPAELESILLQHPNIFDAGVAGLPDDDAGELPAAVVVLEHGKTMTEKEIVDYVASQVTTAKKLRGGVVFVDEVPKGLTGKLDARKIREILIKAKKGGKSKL
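Purified P. pyralis luciferase, 10 nM final, with Km-level 10 uM D-luciferin and 10 uM ATP in 50 mM Tris acetate pH 7.5, 10 mM Mg acetate, 0.01% Tween-20, 0.05% BSA; 6-point qHTS titration about 60 µM downward; luminescence read.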
ELG1 genotox: induces genotoxicity in HEK293T cells with luciferase-tagged ELG1. 1.3% of 330,000 active. HEK293T ELG1-luciferase reporter, luminescence, 16 h. Potency, µM (doses to about 46 µM), inactives show at the highest dose activity change, positive = activation, most hits filed as activators; also: % of control where 0% means no effect; nearly all actives have a fitted effect of over 60% in size
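Luminescence read-out: rising ELG1-luciferase signal, reflecting elevated ELG1 protein under genetic stress, flags genotoxic compounds. Cells were treated for 16 hr at 37 °C before ONE-Glo detection.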
* = called active by the depositor; ? = inconclusive; · = no result given; [ ] = dose if it differs, or a comment. Rows were chosen to be rich in hits. Some 7.3% of all compounds tested hit in one or more screens of this group. Calls follow the shape of the dose curve; as a rule, active = well fitted curve in the direction sought with a large enough effect; inconclusive = small, poorly fitted or top-dose-only effect, or another doubt; inactive = no such curve, though single readings can be large; an effect the other way counts as inactive or inconclusive. Potency is read from the fitted curve at half-maximal effect.

SMILES	SMN2 splice up	KinaseGlo FLuc	NPC1 prom act	Rab9 prom act	FLuc counter	ELG1 genotox
CCC(NC(=O)c1cc(COc2cncc(Cl)c2)on1)c1ccncc1 (stereo not given)	·	·	1%	-4%	1%	-10%
Cc1cc(C)c(S(=O)(=O)N2CCC(N3CCN(Cc4ccccc4)C(=O)C3=O)CC2)c(C)c1	·	·	·	·	-6%	·
Cc1ccc(C(=O)Nc2ccc3c(c2)CCC3)cc1S(=O)(=O)N1CCOCC1	?	-1%	?	2.2µM*	17µM*	?
CC(CC(=O)O)(CC(=O)O)C(=O)O	-9%[9.22 µM]	-2%[7.66 µM]	·	·	·	·
Cc1ccc(NC(=O)CCn2nc(C)c(S(=O)(=O)N3CCCCC3)c2C)cc1Cl	·	·	·	·	-12%	·
c1ccc(Cn2ncc3c(NCc4ccco4)ncnc32)cc1	·	·	0%	2%	1%	-2%
Cc1ccccc1CNc1nc(N(C)C)nc2c1cnn2C	·	·	·	·	4%	·
O=C(Nc1cccc(NC(=O)c2cccs2)c1)c1ccc(F)cc1	·	·	0%	-4%[1.84 µM]	21µM*	-5%
Fc1ccc(-c2csc(-c3cccnc3)n2)cc1F	·	·	?	?	?	12%
O=C(CNC(=O)c1cn2ccccc2n1)Nc1ccc(F)c(F)c1	·	·	?	2.2µM*	17µM*	8.2µM*
CCc1ccc(-c2nc(CS(=O)CC(=O)O)c(C)o2)cc1 (stereo not given)	·	·	24%	?	21µM*	?
CCC1CCc2sc(C(=O)NCC3CCCO3)cc2C1 (stereo not given)	·	·	2.8µM*	1.8µM*	5.4µM*	?
Cc1ccn2c(NC3CCCC3)c(-c3ccsc3)nc2c1	-30%	-1%	1%	-7%	24µM*	-6%
COc1ccc(CCNC(=O)C(=O)c2c[nH]c3ccccc23)cc1	-9%	·	·	·	·	·
Cc1cccc(/C(N)=N/OC(=O)CCCc2ccccc2)c1	·	·	13%	9%	9.5µM*	?
O=C(CCN1C(=O)/C(=C/c2ccc(Cl)cc2)SC1=S)Nc1ccc(C(=O)O)cc1	·	·	-5%	0%	11µM*	0%
O=C(/C=C/c1ccc(Br)o1)Nc1nccs1	13µM*	-1%	3.2µM*	2.8µM*	?	?
Cc1ccc(-c2ccc(SCC(=O)c3ccccc3)nn2)cc1	6.3µM*	-3%	?	?	15µM*	?
COc1cc2nc(SCc3cccc(Cl)c3)n3nc(CCn4nc(C)cc4C)nc3c2cc1OC	3%	·	·	·	-1%	·
CCOC(=O)C1CCN(C(=O)Nc2ccc3c(c2)nc(C)n3C)CC1	11µM*	3%	?	?	0%	?
COc1ccc(NC(=O)N2CCCC3(CCN(C(=O)c4csnn4)CC3)C2)cc1	-6%	-3%	·	·	·	·
Cc1cccc(C(=O)Nc2ccc(N3CCC(N4CCCCC4)CC3)c(C(=O)O)c2)c1	·	·	·	·	-4%	·
CCCCC1=CC2=CC(=O)C(C)(OC(=O)CC)C(=O)C2=CN1CCCN(CC)CC (stereo not given)	-1%[9.22 µM]	-2%[7.66 µM]	·	·	·	·
Cn1c(C(=O)NCCc2ccccc2)cc2c(=O)n3ccccc3nc21	·	·	·	·	-7%	·
COc1cc(-c2noc(-c3cccc(Cl)c3)n2)cc(OC)c1OC	-12%	-1%	2%	6%	-5%	-6%
SMILES	SMN2 splice up	KinaseGlo FLuc	NPC1 prom act	Rab9 prom act	FLuc counter	ELG1 genotox
C=Cc1ccc(CSc2nc(-c3ccccc3Cl)nc3c2Cc2c(CO)cnc(C)c2O3)cc1	·	·	·	·	-2%	·
CC(C)Cc1cc(C(=O)Nc2cccnc2)no1	-4%	-23%	0%	?	5.4µM*	10µM*
N#Cc1c(N)nc2c(c1-c1cccc(O)c1)CCCCCC2	7%	3%	-1%	2%	0%	-1%
Cc1ccc(NC(=O)c2cc(-c3cc(Cl)ccc3O)n[nH]2)cc1C	·	·	-5%	-4%[1.84 µM]	-9%	4%
COc1ccc2c(c1)O[C@@H](c1cccc(C(F)(F)F)c1)[C@H](OC(=O)NS(=O)(=O)c1ccc(C)cc1)C2=O	-1%	1%	·	·	·	·
CC1(C)CC(=O)c2cnc(N3CCN(c4ccccc4)CC3)nc2C1	-55%	-1%	-4%	-8%	-13%	-6%
O=C(Nc1nnc(SCc2ccccc2F)s1)C1=COCCO1	·	·	2.5µM*	3.5µM*	17µM*	10µM*
Cc1ccc(S(=O)(=O)N2CCc3cc(C(=O)Nc4c(C)cccc4C(C)C)ccc32)cc1	-12%	·	·	·	-2%	·
COc1ccc2nc(NC(=O)CSc3nnc(C)n3N)sc2c1	·	·	1.6µM*	0.5µM*	3µM*	7.3µM*
COc1ccc(-c2csc(-c3ccc(O)cc3)n2)cc1	·	·	-21%	2%	9.5µM*	?
CCOC(=O)c1c(NC(=O)c2cc(-c3ccc(Br)cc3)on2)sc(C)c1C	-8%	·	·	·	-11%	·
Cc1ccc(-n2cc(CNCCN3CCOC3=O)c(-c3ccc(F)cc3)n2)cc1	·	-3%	-2%	14%	7.6µM*	0%
CN(C)c1ccc(/C=C(/NC(=O)c2ccccc2)C(=O)NCCCn2ccnc2)cc1	·	·	-3%	-1%	4.8µM*	1%
